According to PubChem BioAssay (Tox21):
Records with an inconclusive call do not appear. The source made the active and inactive calls. Unless noted, the call rests on the fitted dose curve; in most records, active means well fitted curve in the direction sought with a large enough effect in the repeat runs; inconclusive means weak or mixed curves; inactive means no such curve, though single readings can be large; an effect the other way counts as inactive or inconclusive.

How the values were obtained:
[1] = target: Progesterone receptor (Homo sapiens) (UniProt P06401); assay: qHTS assay to identify small molecule antagonists of the progesterone receptor (PR) signaling pathway (AID 1346795; active means well fitted inhibition curve with a large enough effect in the signal ratio in the repeat runs, not every such curve was filed as active; the % refers to the signal ratio; further: potency means the concentration at half of the fitted maximal effect)
How it was run: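 After 6 hr plating at 37C in 2% stripped-serum medium, PR-UAS-bla HEK293T cells got compounds, then 1 nM R5020. Sixteen hours later, LiveBLAzer substrate was applied for 2 hr at room temperature and fluorescence was recorded.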

[2] = qHTS assay to identify small molecule antagonists of the progesterone receptor (PR) signaling pathway - cell viability counter screen (AID 1346798); further: nearly all actives have a fitted effect of over 50% in size; further: potency means the concentration at half of the fitted maximal effect
How it was run: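 Viability was determined by ATP-based luminescence (CellTiter-Glo) in PR-UAS-bla HEK293T cells cultured in 2% charcoal-stripped serum and incubated 16 hr with compounds under R5020 stimulation.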

[3] = qHTS assay to identify small molecule antagonists of the TGF-beta/Smad signaling pathway - cell viability counter screen (AID 1346824); further: nearly all actives have a fitted effect of over 50% in size
How it was run: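 SBE-bla HEK 293T cells were plated overnight at 37 C, then given compounds in DMSO plus TGF-beta1 (added as 0.25 ng/mL solution) for 5 hr. After the bla read, CellTiter-Glo was added to the same wells and luminescence read after 30 min at room temperature.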

[4] = qHTS assay to identify small molecule agonists of the TGF-beta/Smad signaling pathway (AID 1346859; active means well fitted activation curve with a large enough effect in the signal ratio in the repeat runs, not every such curve was filed as active; the % refers to the signal ratio; further: series mostly up to about 77 µM)
How it was run: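 Dual-wavelength fluorescence (460/530 nm emission) quantified beta-lactamase expression under the Smad binding element in HEK 293T cells following 5 hr compound treatment at 37 C.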

[5] = target: Thyrotropin-releasing hormone receptor (Homo sapiens) (UniProt P34981); assay: qHTS assay to identify small molecule antagonists of the thyrotropin-releasing hormone receptor (TRHR) signaling pathway (AID 1346877; active means well fitted inhibition curve with a large enough effect in the repeat runs, not every such curve was filed as active; further: series mostly up to about 51 µM)
How it was run: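 Antagonist mode: after a 5 min room-temperature compound exposure, cells were stimulated with 1 nM (final) TRH. Dye-loaded TRHR-HEK293 cells were used, and calcium-dependent fluorescence was followed for 3 min, with 15-point titrations run in triplicate.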

[6] = target: Thyrotropin-releasing hormone receptor (Homo sapiens) (UniProt P34981); assay: qHTS assay to identify small molecule agonists of the thyrotropin-releasing hormone receptor (TRHR) signaling pathway (AID 1346891; calls by dose curve;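 further: HEK293 cells expressing TRHR with calcium dye readout; series mostly up to about 58 µM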)
How it was run: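 Kinetic fluorescence (3 min, 1 s intervals) reported intracellular calcium after compound transfer onto TRHR-Hek293 cells pre-loaded with dye for 2 h at 37 °C.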

[7] = qHTS assay to identify small molecule agonists of the TGF-beta/Smad signaling pathway - cell viability counter screen (AID 1346829); further: top concentration of the series differs between compounds; nearly all actives have a fitted effect of over 45% in size
How it was run: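 Luminescence from CellTiter-Glo, read after a 30 min room-temperature incubation, gives cell viability of SBE-bla HEK 293T cells treated 5 hr with compounds at 37 C.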

[8] = Human pregnane X receptor (PXR) small molecule agonists, qHTS cell viability counter screen (AID 1346977); further: nearly all actives have a fitted effect of over 50% in size; further: potency means the concentration at half of the fitted maximal effect
How it was run: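 HepG2 cells stably carrying the PXR-Luc reporter are cultured with 5% charcoal-stripped FBS and treated with compounds for 24hr. CellTiter-Fluor is added at 23hr and fluorescence is read after 1hr.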

[9] = qHTS assay to identify small molecule agonists of the progesterone receptor (PR) signaling pathway - cell viability counter screen (AID 1346799; calls by dose curve; further: nearly all actives have a fitted effect of over 45% in size; further: potency means the concentration at half of the fitted maximal effect)
How it was run: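 Viability was scored by ATP luminescence (CellTiter-Glo, 30 min, room temperature) in the same wells used for the reporter readout, after 16 hr compound exposure of PR-UAS-bla HEK293T cells.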

Measured: Potency

Chain of Thyrotropin-releasing hormone receptor (Homo sapiens) (P34981 whole entry, looked up): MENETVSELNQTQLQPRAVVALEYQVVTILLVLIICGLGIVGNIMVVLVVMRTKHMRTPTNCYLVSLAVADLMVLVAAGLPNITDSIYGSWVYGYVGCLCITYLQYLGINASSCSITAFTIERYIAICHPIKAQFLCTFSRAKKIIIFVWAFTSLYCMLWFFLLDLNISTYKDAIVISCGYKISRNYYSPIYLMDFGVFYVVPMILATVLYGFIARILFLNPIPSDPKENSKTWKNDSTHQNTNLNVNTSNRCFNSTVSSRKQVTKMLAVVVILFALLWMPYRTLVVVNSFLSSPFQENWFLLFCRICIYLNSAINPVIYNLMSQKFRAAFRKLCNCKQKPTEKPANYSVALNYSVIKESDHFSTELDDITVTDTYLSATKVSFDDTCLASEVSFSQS
Chain of Progesterone receptor (Homo sapiens) (P06401 whole entry, looked up): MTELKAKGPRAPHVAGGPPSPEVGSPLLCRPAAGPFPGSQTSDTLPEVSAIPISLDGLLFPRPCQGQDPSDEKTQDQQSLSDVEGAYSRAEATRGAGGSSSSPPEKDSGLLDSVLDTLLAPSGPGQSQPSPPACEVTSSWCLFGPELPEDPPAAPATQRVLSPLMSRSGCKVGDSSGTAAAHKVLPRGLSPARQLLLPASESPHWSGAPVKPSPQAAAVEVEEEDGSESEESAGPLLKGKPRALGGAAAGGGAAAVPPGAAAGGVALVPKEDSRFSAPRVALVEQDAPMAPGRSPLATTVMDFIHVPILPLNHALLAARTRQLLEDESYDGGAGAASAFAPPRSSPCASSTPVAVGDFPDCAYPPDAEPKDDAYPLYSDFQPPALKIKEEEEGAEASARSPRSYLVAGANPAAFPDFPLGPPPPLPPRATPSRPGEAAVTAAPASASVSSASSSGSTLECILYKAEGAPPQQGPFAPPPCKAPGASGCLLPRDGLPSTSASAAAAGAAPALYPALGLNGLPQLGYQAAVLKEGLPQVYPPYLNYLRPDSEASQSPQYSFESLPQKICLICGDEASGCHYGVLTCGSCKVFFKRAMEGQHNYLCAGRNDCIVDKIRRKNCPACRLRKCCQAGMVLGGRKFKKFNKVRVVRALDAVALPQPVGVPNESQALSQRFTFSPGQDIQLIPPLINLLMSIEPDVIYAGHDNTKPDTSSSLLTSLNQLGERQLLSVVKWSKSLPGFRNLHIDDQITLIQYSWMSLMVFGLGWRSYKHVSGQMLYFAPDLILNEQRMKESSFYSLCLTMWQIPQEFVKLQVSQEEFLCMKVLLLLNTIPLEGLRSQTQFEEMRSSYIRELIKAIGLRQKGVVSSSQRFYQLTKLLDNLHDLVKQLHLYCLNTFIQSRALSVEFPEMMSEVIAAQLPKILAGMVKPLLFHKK

CCCCC(=O)O[C@]1(C(=O)CO)CC[C@H]2[C@@H]3CCC4=CC(=O)CC[C@]4(C)[C@H]3[C@@H](O)C[C@@]21C
not listed: [7] | [8] | [9]
inactive: all other assays above

CCCCCCCCCCCC[N+](C)(C)CC(=O)[O-]
not listed: [2] | [9]
inactive: all other assays above

CCCOC(=O)c1ccc(C(=O)OCCC)nc1
not listed: [1] | [4] | [9]
inactive: all other assays above

CC(COc1ccc(C(C)(C)C)cc1)OS(=O)OCCCl (centres undefined)
inactive: [3] | [7] | [4] | [5] | [6]

O=C(/C=C/c1ccccc1)OCCCc1ccccc1
inactive: [1] | [3] | [7] | [4] | [8]

C[C@@H]1C[C@H]2[C@@H]3CCC4=CC(=O)C=C[C@]4(C)[C@@]3(F)[C@@H](O)C[C@]2(C)[C@@]1(O)C(=O)CO
inactive: [3] | [7] | [4]

CC1(C)C2=CCCC(C)(C)[C@]23CC[C@H]1C3
not listed: [2] | [9]
inactive: all other assays above

NC(=O)Nc1ccc(Cl)c(Cl)c1
not listed: [1]
inactive: all other assays above

CC(C)=CC=O
not listed: [1]
inactive: all other assays above

CN1CCN(CCCN2c3ccccc3Sc3ccc(S(=O)(=O)N(C)C)cc32)CC1
active: [2] 13.3 µM | [8] 26.6 µM
not listed: [1] | [9]
inactive: all other assays above

O=c1[nH]c2ccc(S(=O)CCN3CCC(Cc4ccc(F)cc4)CC3)cc2o1 (centres undefined)
inactive: [3] | [7] | [5] | [6]

CCCCN(CCCC)CCCOC(=O)c1ccc(N)cc1
not listed: [1] | [8] | [9]
inactive: all other assays above

CCOC(=N)CC(=O)OCC
active: [2] 17.2 µM
not listed: [1] | [9]
inactive: all other assays above

CCC(=O)Oc1ccc(/C(CC)=C(\CC)c2ccc(OC(=O)CC)cc2)cc1
active: [1] 12.2 µM
inactive: [3] | [4] | [5] | [6]

CCC(C)=O
not listed: [1] | [9]
inactive: all other assays above

CO/N=C1\CN(c2nc3c(cc2F)c(=O)c(C(=O)O)cn3C2CC2)CC1CN (centres undefined)
inactive: [2] | [9] | [3] | [7] | [4]

CC1C2CC(CC2C2CCCC(O)C2)C1(C)C (centres undefined)
not listed: [1] | [2] | [8]
inactive: all other assays above

CCOC(=O)CC(=O)C(=O)OCC
active: [2] 15.4 µM
inactive: [3] | [7] | [4] | [5] | [6]

C=CC(C)(C)CC(=O)OC
not listed: [1] | [8] | [9]
inactive: all other assays above

c1cc[c]([Bi]([c]2ccccc2)[c]2ccccc2)cc1
not listed: [1] | [2] | [9]
inactive: all other assays above

N#C/C(=C1\SCC(c2ccccc2Cl)S1)n1ccnc1 (centres undefined)
active: [1] 23.7 µM
not listed: [2] | [9]
inactive: all other assays above

COc1cc2ncnc(Nc3ccc(F)c(Cl)c3)c2cc1OCCCN1CCOCC1
active: [1] 21.1 µM | [8] 23.7 µM
not listed: [2] | [9]
inactive: all other assays above

CO[C@H]1C=CO[C@@]2(C)Oc3c(C)c(O)c4c(O)c(c5c(c4c3C2=O)=NC2(CCN(CC(C)C)CC2)N=5)NC(=O)/C(C)=C\C=C/[C@H](C)[C@H](O)[C@@H](C)[C@@H](O)[C@@H](C)[C@H](OC(C)=O)[C@@H]1C
inactive: [1] | [3] | [7] | [5] | [6]

CC1=C(/C=C/C(C)=C\C=C\C(C)=C\C(=O)O)C(C)(C)CCC1
inactive: [2] | [3] | [7] | [5] | [6]

C/C=C/C=C/CCCCCCCO
inactive: [3] | [7] | [4] | [5] | [6]

O=C(c1ccc(O)cc1)c1ccc(Cl)cc1
inactive: [2] | [3] | [5] | [6]

CC(=O)Oc1ccc2c(c1)CC[C@@H]1[C@@H]2CC[C@]2(C)[C@@H](O)CC[C@@H]12
inactive: [9] | [3] | [4] | [5] | [6]

CC(C)(C)CC(C)(C)c1ccc(OCCO)cc1
active: [1] 48.3 µM | [8] 27.1 µM
not listed: [2] | [9]
inactive: all other assays above

Cc1cc2nc3ccc(=[N+](C)C)cc-3sc2cc1N
inactive: [9] | [3] | [7] | [4]

C(=C\c1ccccc1)/CN1CCN(C(c2ccccc2)c2ccccc2)CC1
inactive: [3] | [4] | [5] | [6]

Cc1nccn1-c1ccc(Sc2cccc(C3(C(N)=O)CCOCC3)c2)cc1
active: [8] 8.63 µM
inactive: [7] | [4] | [5] | [6]

CCCCCCCCSCCO
not listed: [1]
inactive: all other assays above

Cc1occc1C(=O)Nc1ccc(C(=O)N2CCC(F)(F)/C(=C\C(=O)N3CCC(N4CCCCC4)CC3)c3ccccc32)cc1
active: [8] 17 µM
not listed: [2] | [9]
inactive: all other assays above

CNC(=S)NC
inactive: [3] | [7] | [4] | [5] | [6]
active: [9] 7.7 µM

O=C(O)C(Cc1cc(I)c(O)c(I)c1)c1ccccc1 (centres undefined)
inactive: [9] | [3] | [7] | [4] | [8]

Nc1ccc(C(=O)OCCCOC(=O)c2ccc(N)cc2)cc1
not listed: [1] | [2] | [9]
inactive: all other assays above

CC(=N\O)/C(C)=N/O
not listed: [1] | [2] | [9]
inactive: all other assays above

OCCSc1ccccc1
inactive: [3] | [7] | [4] | [8]

CC[C@H](NC(=O)c1cc(F)ccc1NS(=O)(=O)c1cccc2cccnc12)c1ccccc1
not listed: [1] | [2] | [7]
inactive: all other assays above

Fc1ccccc1[C@@H](F)COC1CCC(Nc2ncnc3[nH]ncc23)CC1 (some centres undefined)
active: [1] 27.3 µM | [8] 27.3 µM
inactive: [3] | [7] | [5] | [6]

CCCCC1C(=O)N(c2ccccc2)N(c2ccc(O)cc2)C1=O (centres undefined)
inactive: [3]
active: [8] 26.6 µM
